We go through 9 compounds from PubChem BioAssay (Tox21).

Results filed as inconclusive are left out. Calls of active or inactive are those of the source. Unless noted, calls come from the whole dose curve.

A short description of assay [1]: Nuclear factor erythroid 2-related factor 2/antioxidant responsive element (Nrf2/ARE) small molecule agonists: luciferase reporter gene qHTS assay in human keratinocytes (AID 1919969). Note: nearly all actives have a fitted effect of over 35% in size. Note: potency is the fitted concentration of half-maximal effect. On the technique in general: A reporter such as luciferase makes a cellular process visible.
The target of assay [2] is Gonadotropin-releasing hormone receptor (Homo sapiens) (UniProt P30968). The assay is described as follows: Human gonadotropin-releasing hormone receptor (GnRHR) small molecule agonists, calcium flux assay in GnRHR-HEK293 cells (AID 1920063). Note: nearly all actives have a fitted effect of over 35% in size. The procedure, abridged: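 Calcium flux, agonist mode, human GnRHR stably integrated in HEK293; dye 1 h at 37 C before compound; Ex/Em=480/540 kinetic read, 3 min; 15 concentrations, triplicate.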
In general terms: A change in cytosolic calcium serves as a functional read-out for many receptors and channels.

Assay [3] is described as follows: G protein-coupled receptor (GPCR) small molecule agonists, calcium flux assay: HEK293 wild type cell line counter screen (AID 1920065). The method, boiled down:
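Non-specific calcium responders were flagged by adding DMSO-dissolved compounds to dye-loaded cells and reading 480/540 nm fluorescence each second for 3 min; ATP served as positive control.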

The nature of assay [4]: p53 small molecule agonists, cell-based qHTS assay with rat liver microsomes (AID 1963578). The method, boiled down:
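Metabolic activation is supplied by rat liver microsomes with NADPH (each 0.5 mg/mL final). p53RE-bla cells incubate with compound 16 h at 37 C; reporter activity is measured by LiveBLAzer fluorescence.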
For orientation: Quantitative high-throughput screening tests each substance at several concentrations.

A short description of assay [5]: p53 small molecule agonists, cell-based qHTS assay with human liver microsomes: qHTS cell viability counter screen (AID 1963579). Note: nearly all actives have a fitted effect of over 45% in size. Note: potency is the fitted concentration of half-maximal effect. The method, boiled down: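 After the 460/530 nm beta-lactamase read, CellTiter-Glo was added to the same wells and luminescence measured after 30 min at room temperature, giving viability of p53RE-bla cells treated 16 h with compounds plus microsomes and NADPH.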

Assay [6] in a line: p53 small molecule agonists, cell-based qHTS assay: qHTS cell viability counter screen (AID 1963581). Note: nearly all actives have a fitted effect of over 45% in size. Note: potency is the fitted concentration of half-maximal effect. The method, boiled down:
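Multiplexed with the reporter read, a CellTiter-Glo step (30 min, room temperature) gauges ATP-based viability of HCT-116 p53RE-bla cells after 16 h compound incubation at 37 C.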

In assay [7] the target is Muscarinic acetylcholine receptor M1 (Homo sapiens) (UniProt P11229). The assay is described as follows: Cholinergic receptor muscarinic 1 (CHRM1) small molecule antagonists, cell-based qHTS assay (AID 1963588). Note: nearly all actives have a fitted effect of over 40% in size. The procedure, abridged: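 Compounds were tested at 15 concentrations in three independent runs. Dye-loaded CHRM1-CHO cells were exposed 5 min at room temperature before stimulation by acetylcholine added at 50nM. Intracellular calcium was read kinetically on FDSS for 3 min.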

Assay [8] shares this target. The assay is described as follows: Cholinergic receptor muscarinic 1 (CHRM1) small molecule agonists, cell-based qHTS assay (AID 1963589). Note: nearly all actives have a fitted effect of over 35% in size. Note: potency is the fitted concentration of half-maximal effect. The method, boiled down: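 qHTS, 15-point titration, 3 independent runs: compounds pin-transferred onto dye-loaded CHRM1-CHO cells (human M1), calcium fluorescence followed every second to detect agonism.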
Assay [9] in a line: cAMP Responsive Elements (CRE) small molecule antagonists, cell-based qHTS assay (AID 1963591; active = well fitted inhibition curve with a large enough effect in the signal ratio in the repeat runs, not every such curve was filed as active; the % refers to the signal ratio). The method, boiled down:
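Fluorescence intensity from cleaved LiveBLAzer B/G substrate (2 h, room temperature) quantified CRE-bla activity in HEK 293T cells exposed 3 h to compound with 0.25 uM final NKH477.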

The target of assay [10] is Beta-2 adrenergic receptor (Homo sapiens) (UniProt P07550). The assay is described as follows: Adrenergic beta2 receptor (ADRB2) small molecule antagonists, cell-based qHTS assay (AID 1963592). Note: nearly all actives have a fitted effect of over 50% in size. Note: potency is the fitted concentration of half-maximal effect. The method, boiled down: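 Assay format: CHO-ADRB2 cells, 18-20hr seeding at 37C/5% CO2, then compound plus 1nM isoproterenol agonist mix for 0.5hr RT. Homogeneous time-resolved fluorescence cAMP detection after 1hr, expressed as 665/615 nm ratio.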

In assay [11] the target is D(2) dopamine receptor (Homo sapiens) (UniProt P14416). The assay is described as follows: Dopamine D2 receptor (DRD2) small molecule antagonists, cell-based qHTS assay (AID 1963595; active = well fitted inhibition curve with a large enough effect in the signal ratio in the repeat runs, with a control signal flat; the % refers to the signal ratio; note: potency is the fitted concentration of half-maximal effect). The procedure, abridged: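 HEK293 cells stably expressing DRD2 were preincubated with 0.1 mM Ro20-1724, then with compound for 10 min at room temperature. Cells were stimulated with 200 nM NKH477 plus 12 nM quinpirole for 30 min, and cAMP was read by HTRF.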

The target in assay [12] is KiSS-1 receptor (Homo sapiens) (UniProt Q969F8). The assay is described as follows: Human kisspeptin (KISS1R) small molecule agonists, calcium flux assay in KISS1R-HEK293 cells (AID 1920064; active = well fitted activation curve with a large enough effect in the repeat runs). The procedure, abridged: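 Triplicate 15-concentration series were applied to dye-loaded human KISS1R HEK293 cells, and agonist-evoked calcium fluorescence was captured for 3 min.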

The nature of assay [13]: p53 small molecule agonists, cell-based qHTS assay with human liver microsomes (AID 1963577).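 Note: p53 response element beta-lactamase reporter cells with liver microsomes plus NADPH.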 The procedure, abridged: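 Steps: plate p53RE-bla cells, incubate 5 h at 37 C; add compound in DMSO; add microsomes (0.5 mg/mL final) and NADPH (0.5 mg/mL final); incubate 16 h at 37 C; add LiveBLAzer, 2 h RT; read fluorescence.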
Assay [14] concerns the target 5-hydroxytryptamine receptor 2A (Homo sapiens) (UniProt P28223). The assay is described as follows: 5-hydroxytryptamine receptor 2A (HTR2A) small molecule antagonists, cell-based qHTS assay (AID 1963586). Note: nearly all actives have a fitted effect of over 45% in size. Note: potency is the fitted concentration of half-maximal effect. The procedure, abridged:
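CHO cells stably expressing human HTR2A were plated for 18 h at 37 C, then loaded with calcium dye for 1 h. Compounds were preincubated 5 min at room temperature before DOI (4 nM solution) was added. Kinetic fluorescence was read for 3 min.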

Assay [15] has the same target. The assay is described as follows: 5-hydroxytryptamine receptor 2A (HTR2A) small molecule agonists, cell-based qHTS assay (AID 1963587). Note: nearly all actives have a fitted effect of over 30% in size. Note: potency is the fitted concentration of half-maximal effect. The method, boiled down:
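HTR2A-CHO cells, plated 18 h at 37 C/5% CO2, dye-loaded 1 h at 37 C; compounds in DMSO added by pin tool (agonist mode). Intracellular calcium flux read as kinetic fluorescence on FDSS over 2 min at 1 s intervals.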

Assay [16] addresses D(2) dopamine receptor (Homo sapiens) (UniProt P14416). The assay is described as follows: Dopamine D2 receptor (DRD2) small molecule agonists, cell-based qHTS assay (AID 1963594). Note: nearly all actives have a fitted effect of over 35% in size. The method, boiled down:
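HEK293 cells stably expressing DRD2 were cultured 24 h at 37 C, then given Ro20-1724 (0.1 mM final) and compounds for 10 min at room temperature. NKH477 (200nM) was then added for 30 min. cAMP was read by HTRF.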

Assay [17] can be described thus: p53 small molecule agonists, cell-based qHTS assay with rat liver microsomes: qHTS cell viability counter screen (AID 1963580). Note: nearly all actives have a fitted effect of over 45% in size. Note: potency is the fitted concentration of half-maximal effect. The method, boiled down: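 Luminescent ATP readout (CellTiter-Glo, 30 min at room temperature) reports viability of p53RE-bla HCT-116 cells after 16 h at 37 C with test compounds under metabolic activation by rat liver microsomes and NADPH at 0.5 mg/mL final each.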

Assay [18] deals with Beta-2 adrenergic receptor (Homo sapiens) (UniProt P07550). The assay is described as follows: Adrenergic beta2 receptor (ADRB2) small molecule agonists, cell-based qHTS assay (AID 1963593).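 Note: CHO cells stably overexpressing human ADRB2.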 The method, boiled down:
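CHO cells stably over-expressing ADRB2 were plated overnight at 37C, then dosed with compounds plus a stimulation mix containing 100uM IBMX and 25uM Ro-20-1724 for 0.5hr at room temperature. cAMP was measured by HTRF competition, 1hr.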

Assay [19] is described as follows: p53 small molecule agonists, cell-based qHTS assay (AID 1963582; active = well fitted activation curve with a large enough effect in the signal ratio in the repeat runs, not every such curve was filed as active; the % refers to the signal ratio). The procedure, abridged: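 Beta-lactamase reporter cells (p53RE-bla) treated with compounds for 16 h at 37 C; FRET substrate, 2 h, room temperature; fluorescence intensity.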
Assay [20] in a line: cAMP Responsive Elements (CRE) small molecule agonists, cell-based qHTS assay (AID 1963590). The procedure, abridged: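 Quantitative HTS for CRE agonists: HEK 293T CRE-bla cells, overnight plating, 3 h compound incubation at 37 C/5% CO2, then 2 h room-temperature LiveBLAzer B/G FRET substrate loading.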

5-hydroxytryptamine receptor 2A (Homo sapiens), sequence (P28223 whole entry, looked up): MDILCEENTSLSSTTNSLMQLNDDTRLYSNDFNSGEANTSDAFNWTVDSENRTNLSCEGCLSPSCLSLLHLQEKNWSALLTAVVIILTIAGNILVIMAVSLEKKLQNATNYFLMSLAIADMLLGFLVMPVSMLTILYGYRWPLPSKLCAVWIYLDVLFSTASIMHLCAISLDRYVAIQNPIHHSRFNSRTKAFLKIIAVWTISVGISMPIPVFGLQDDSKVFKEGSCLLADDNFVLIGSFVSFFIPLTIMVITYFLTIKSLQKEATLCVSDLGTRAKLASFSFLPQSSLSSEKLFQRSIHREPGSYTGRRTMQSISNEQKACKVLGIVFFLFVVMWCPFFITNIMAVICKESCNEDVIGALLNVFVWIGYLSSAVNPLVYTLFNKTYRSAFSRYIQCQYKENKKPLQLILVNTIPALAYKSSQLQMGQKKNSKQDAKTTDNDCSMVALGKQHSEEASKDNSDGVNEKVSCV
Muscarinic acetylcholine receptor M1 (Homo sapiens), sequence (P11229 whole entry, looked up): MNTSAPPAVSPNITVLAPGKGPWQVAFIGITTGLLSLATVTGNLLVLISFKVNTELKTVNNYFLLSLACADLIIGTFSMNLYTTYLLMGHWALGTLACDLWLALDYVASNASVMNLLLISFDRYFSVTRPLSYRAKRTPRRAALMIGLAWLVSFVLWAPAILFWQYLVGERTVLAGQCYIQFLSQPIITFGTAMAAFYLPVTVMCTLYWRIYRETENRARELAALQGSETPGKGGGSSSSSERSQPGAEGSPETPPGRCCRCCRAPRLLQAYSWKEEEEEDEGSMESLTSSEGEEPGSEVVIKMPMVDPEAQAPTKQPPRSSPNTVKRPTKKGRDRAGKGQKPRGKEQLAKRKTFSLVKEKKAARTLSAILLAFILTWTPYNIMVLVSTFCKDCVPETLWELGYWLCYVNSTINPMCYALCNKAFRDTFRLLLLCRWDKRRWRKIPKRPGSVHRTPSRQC
Beta-2 adrenergic receptor (Homo sapiens), sequence (P07550 whole entry, looked up): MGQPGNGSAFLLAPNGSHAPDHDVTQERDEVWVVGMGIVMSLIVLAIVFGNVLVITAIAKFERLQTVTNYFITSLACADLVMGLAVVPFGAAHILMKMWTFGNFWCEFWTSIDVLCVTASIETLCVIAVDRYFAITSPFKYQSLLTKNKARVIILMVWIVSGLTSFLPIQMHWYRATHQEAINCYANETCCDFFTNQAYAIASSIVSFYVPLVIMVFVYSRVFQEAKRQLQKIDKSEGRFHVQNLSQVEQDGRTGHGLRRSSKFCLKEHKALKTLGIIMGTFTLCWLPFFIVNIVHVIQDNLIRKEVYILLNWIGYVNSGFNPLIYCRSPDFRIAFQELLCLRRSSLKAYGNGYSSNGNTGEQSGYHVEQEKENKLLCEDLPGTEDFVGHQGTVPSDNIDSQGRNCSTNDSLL
KiSS-1 receptor (Homo sapiens), sequence (Q969F8 whole entry, looked up): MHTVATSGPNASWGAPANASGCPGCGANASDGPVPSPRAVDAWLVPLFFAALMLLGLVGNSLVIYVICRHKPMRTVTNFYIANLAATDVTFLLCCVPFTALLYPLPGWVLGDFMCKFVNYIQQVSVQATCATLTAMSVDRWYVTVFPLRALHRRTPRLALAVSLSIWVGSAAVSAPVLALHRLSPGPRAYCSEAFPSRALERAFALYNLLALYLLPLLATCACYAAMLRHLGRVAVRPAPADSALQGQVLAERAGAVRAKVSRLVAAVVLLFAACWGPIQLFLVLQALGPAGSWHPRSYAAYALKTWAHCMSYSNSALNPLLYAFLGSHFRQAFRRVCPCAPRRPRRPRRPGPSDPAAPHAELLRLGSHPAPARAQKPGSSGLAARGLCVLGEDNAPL
Gonadotropin-releasing hormone receptor (Homo sapiens), sequence (P30968 whole entry, looked up): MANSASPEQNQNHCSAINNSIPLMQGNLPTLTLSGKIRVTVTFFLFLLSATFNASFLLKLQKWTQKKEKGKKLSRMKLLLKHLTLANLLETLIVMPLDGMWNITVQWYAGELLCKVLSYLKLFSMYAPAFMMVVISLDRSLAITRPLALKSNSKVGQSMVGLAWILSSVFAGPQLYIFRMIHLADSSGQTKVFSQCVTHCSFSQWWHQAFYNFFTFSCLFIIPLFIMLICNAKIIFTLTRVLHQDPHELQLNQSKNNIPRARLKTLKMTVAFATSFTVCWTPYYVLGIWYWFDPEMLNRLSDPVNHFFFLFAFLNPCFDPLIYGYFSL
D(2) dopamine receptor (Homo sapiens), sequence (P14416 whole entry, looked up): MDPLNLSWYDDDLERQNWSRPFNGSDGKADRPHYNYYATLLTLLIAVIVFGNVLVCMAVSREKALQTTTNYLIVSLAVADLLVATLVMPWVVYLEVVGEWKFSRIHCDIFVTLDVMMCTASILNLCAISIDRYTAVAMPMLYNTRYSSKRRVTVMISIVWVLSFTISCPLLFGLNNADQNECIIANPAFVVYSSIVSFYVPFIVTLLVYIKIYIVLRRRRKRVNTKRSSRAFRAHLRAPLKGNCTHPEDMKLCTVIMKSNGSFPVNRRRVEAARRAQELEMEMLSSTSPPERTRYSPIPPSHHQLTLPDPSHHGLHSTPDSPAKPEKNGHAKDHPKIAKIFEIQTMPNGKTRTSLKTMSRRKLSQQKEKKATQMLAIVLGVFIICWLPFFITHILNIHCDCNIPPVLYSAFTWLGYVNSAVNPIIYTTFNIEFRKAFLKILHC

`O=C(Nc1ccc(S(=O)(=O)N2CCOCC2)cc1)c1cc(Cl)ccc1NS(=O)(=O)c1ccc(Cl)s1`: the Potency entry in assay [1], in assay [2], in assay [3], in assay [4], in assay [5] and in assay [6] was “inactive” in each case. The Potency entry in assay [7], in assay [8], in assay [9], in assay [10] and in assay [11] was “inactive” throughout.
As to `O=C(Nc1ccccc1)c1cc(Cl)ccc1O`, the Potency in [1] is 13.7 µM (active); in [6], 40.8 µM (active); in assay [10] it was 61.1 µM (active). Also, the Potency entry in assay [2], in assay [12], in assay [13], in assay [4], in assay [14] and in [15] was “inactive” each time. Also, the Potency entry in assay [7], in [8], in assay [16] and in assay [11] was “inactive” throughout.
On to `CC(C)C(OC(=O)c1ccccc1)C(C)(C)COC(=O)c1ccccc1` (stereo unspecified), for which the Potency in assay [1] is 30.6 µM (active). Further, the Potency entry in assay [2], in assay [3], in [13], in assay [4], in assay [5] and in [17] was “inactive” each time. Further, the Potency entry in assay [6], in [14], in assay [15], in [7], in assay [9] and in assay [10] was “inactive” each time. In addition, the Potency result in assay [18], in assay [16] and in assay [11] was “inactive” each time.
Turning to `CC(=O)c1ccc2c(c1)N(CCCN1CCC(CCO)CC1)c1ccccc1S2`, the Potency result in assay [1], in assay [2], in assay [12], in assay [13], in [5] and in assay [17] was “inactive” in each case. Besides, the Potency entry in assay [6], in assay [19], in assay [15], in [8] and in [16] was “inactive” in each case. The Potency is 0.326 µM (active) in assay [14] and 0.0168 µM (active) in [11].
With `COC(=O)Nc1nc2ccc(C(=O)c3ccccc3)cc2[nH]1`, the Potency in [1] was 3.76 µM (active). Besides, the Potency result in assay [2], in [3], in assay [13], in [4], in [17] and in assay [9] was “inactive” throughout. Besides, the Potency result in assay [10], in [16] and in [11] was “inactive” each time.
For `CCCCCCCCCCCCCCOS(=O)(=O)O`, the Potency result in assay [1], in assay [2], in [3], in [13], in assay [4] and in assay [5] was “inactive” throughout. Moreover, the Potency entry in assay [17], in assay [19], in assay [7], in [8], in assay [20] and in assay [10] was “inactive” in each case. Further, the Potency entry in assay [18], in [16] and in assay [11] was “inactive” each time. In addition, in [15], the Potency was 43.6 µM (active).
For `NS(=O)(=O)c1ccc(C(=O)O)cc1`, the Potency result in assay [1], in [2], in [12], in assay [4], in assay [5] and in assay [17] was “inactive” in each case. The Potency entry in assay [19], in [14], in assay [15], in assay [7], in assay [9] and in [10] was “inactive” in each case. In addition, the Potency entry in [18] and in [11] was “inactive” throughout.
In the case of `CC[C@@]1(c2ccccc2)NC(=O)N(C)C1=O`, the Potency result in assay [1], in assay [2], in assay [3], in assay [5], in [17] and in assay [6] was “inactive” in each case. Further, the Potency entry in assay [14], in [15], in assay [7], in [8], in assay [20] and in assay [9] was “inactive” throughout. For the same compound, the Potency entry in [10], in assay [18] and in [16] was “inactive” throughout.
For the compound `CCCCN(CCCC)c1ccc(C(=O)c2ccccc2C(=O)O)c(O)c1`, the Potency result in [1], in assay [2], in assay [3], in assay [13], in assay [4] and in [7] was “inactive” each time. The Potency result in assay [16] and in assay [11] was “inactive” in each case. Moreover, the Potency was 16.4 µM (active) in assay [5]; 41.2 µM (active) in [17]; 20.6 µM (active) in [6]; 55.5 µM (active) in assay [15]; 49.4 µM (active) in assay [8].
